Screening data as filed in PubChem.
PLK1 PBD block = PLK1 (human) polo-box domain binding inhibition; 2.8% of 360,000 active; Plk1 PBD binding of FITC phosphopeptide, fluorescence polarization; Potency, µM, hits mostly inhibitors; AID 720504; further: series mostly up to about 57 µM; nearly all actives have a fitted effect of over 65% in size
DT40 TDP1 no CPT = qHTS for Inhibitors of human tyrosyl-DNA phosphodiesterase 1 (TDP1): qHTS in cells in absence of CPT; DT40 Tdp1-/- hTDP1 cells, no CPT, ATP luminescence, 48 h; 15% of 420,000 active; AID 686978, 2013; Potency, µM (top dose mostly 46.2 µM), actives largely listed as inhibitors; further: nearly all actives have a fitted effect of over 55% in size
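Chicken DT40 Tdp1-/- cells stably complemented with human TDP1 were seeded at 400 cells/well with DMSO in place of 20 nM camptothecin. After compound pinning, cells grew at least 48 hr at 37 °C; viability read by CellTiter-Glo luminescence.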
KAT2A inh = GCN5L2 (KAT2A) acetyltransferase inhibition. GCN5L2 HAT assay, ThioGlo1 CoA-SH fluorescence. Potency, µM (doses to about 58.9 µM), most hits filed as inhibitors. 0.21% of 390,000 active. AID 504327
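Enzyme at 20nM final was mixed with library compounds for 15 min at room temperature. Peptide H3(1-25) at 75uM, acetyl-CoA at 70uM and ThioGlo1 at 50uM were then added. Plates were read immediately and after 20 min (Ex340nm/Em540nm).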
VDR inhibitor = vitamin D3 receptor (human) inhibition. 0.93% of 400,000 active. Potency, µM, hits mostly inhibitors. AID 504847. VDR-SRC2-3 peptide fluorescence polarization, 2 h
Target sequence (P11473 whole entry, looked up): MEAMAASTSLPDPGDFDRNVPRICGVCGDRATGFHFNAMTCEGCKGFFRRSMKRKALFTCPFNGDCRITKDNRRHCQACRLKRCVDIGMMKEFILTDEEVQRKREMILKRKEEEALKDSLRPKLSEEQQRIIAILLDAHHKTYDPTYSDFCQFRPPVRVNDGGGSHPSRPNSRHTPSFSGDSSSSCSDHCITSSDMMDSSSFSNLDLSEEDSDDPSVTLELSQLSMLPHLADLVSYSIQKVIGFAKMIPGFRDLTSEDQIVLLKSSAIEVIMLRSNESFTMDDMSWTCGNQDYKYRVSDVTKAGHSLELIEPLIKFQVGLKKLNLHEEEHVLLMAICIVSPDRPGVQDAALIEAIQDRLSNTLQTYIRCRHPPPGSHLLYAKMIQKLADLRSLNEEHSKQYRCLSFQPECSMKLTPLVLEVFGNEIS
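The screen uses fluorescence polarization to detect compounds that interfere with recruitment of the SRC2-3 coactivator peptide to VDR; plates are read after 2 h at room temperature.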
TDP1 cell CPT = DT40-hTDP1 cell growth loss with CPT | chicken DT40 Tdp1-/-;hTDP1 cells + 20 nM CPT, ATP luminescence, 48 h | Potency, µM (top dose mostly 46.2 µM), most hits filed as inhibitors | 12% of 420,000 active | AID 686979; further: nearly all actives have a fitted effect of over 55% in size
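Cell growth measured by CellTiter-Glo luminescence after a minimum 48 h, 37 C compound exposure with 20 nM CPT in Tdp1-knockout DT40 cells stably expressing hTDP1, seeded 400/well; qHTS titration format.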
TDP1 inh = inhibitors of human tyrosyl-DNA phosphodiesterase TDP1 | Q9NUW8 | recombinant TDP1, AlphaScreen DNA substrate cleavage | Potency, µM (series often up to 130 µM), hits mostly inhibitors | 0.28% of 350,000 active | AID 485290; further: nearly all actives have a fitted effect of over 40% in size
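Steps: enzyme plus compound, 15 min RT; add biotin/phosphotyrosine-FITC oligonucleotide (15 nM final), react 5 min; add donor/acceptor beads (10 ug/ml final), 10 min; read AlphaScreen. Tdp1 at 1 nM final.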
Numbers stand for hits; i = inactive; ? = inconclusive; nt = no result shown. Rows were chosen to be rich in hits. Some 18% of all compounds tested hit in one or more screens of this group. The call rests on the fitted dose curve; in most records, active means well fitted curve in the direction sought with a large enough effect; inconclusive means small, poorly fitted or top-dose-only effect, or another doubt; inactive means no such curve, though single readings can be large; an effect the other way counts as inactive or inconclusive.

SMILES	PLK1 PBD block	DT40 TDP1 no CPT	KAT2A inh	VDR inhibitor	TDP1 cell CPT	TDP1 inh
COc1cc(/C=N/NC(=O)c2ccc(CSc3nc4ccccc4[nH]3)cc2)cc(OC)c1OC	i	13µM	i	i	18µM	i
CCOc1ccc(C(=O)N2CCc3cc(OC)c(OC)cc3C2)cc1OCC	i	29µM	i	i	?	i
CC(=O)N1CCN(C(=O)CN2C(=O)NC(C)(c3ccc4ccccc4c3)C2=O)CC1 (stereo unspecified)	i	?	i	i	i	i
COc1ccc(Cl)cc1NC(=O)c1oc2ccc(S(=O)(=O)N3CCCCC3)cc2c1C	nt	i	i	i	i	i
Cn1c(-c2ccccc2)c(/C=N/NC(=O)c2cccnc2)c2ccccc21	i	23µM	i	i	i	i
Cc1nc2ccc(NS(=O)(=O)c3ccc4c(c3)OCCO4)cc2s1	i	1.5µM	i	i	1.8µM	i
COc1ccc2c(CNCCc3ccco3)c(C(=O)O)n(Cc3ccc(F)cc3)c2c1	nt	?	i	i	?	i
CN(C)c1ccc(CN(Cc2ccco2)C(=O)COc2ccc(F)cc2)cc1	nt	10µM	i	i	?	i
CCCN(CCC)CCCNC(=O)C1CCN(c2nc3ccc(CC)cc3s2)CC1	nt	5.2µM	i	i	5.8µM	i
CCC1N=C(SC)NC(C)=C1C(=O)c1ccccc1 (stereo unspecified)	i	i	i	i	i	i
COc1ccccc1NS(=O)(=O)c1ccc(NC(C)=O)cc1	i	i	i	i	i	i
O=C(Nc1cc(-c2nc3cc(Cl)ccc3o2)ccc1Cl)c1cc([N+](=O)[O-])ccc1N1CCOCC1	nt	i	i	i	i	i
O=S(=O)(NCCCCCCc1ccccc1)c1cccc2c(Cl)cccc12	nt	?	i	i	21µM	nt
O=C(c1ccc2c(c1)N(Cc1ccc(F)cc1)CCS2)N1CCOCC1	i	?	i	i	?	i
CCCCn1c(SCC(=O)Nc2cc(NC(=O)c3ccco3)ccc2C)nc2ccccc2c1=O	i	23µM	i	i	?	i
Cc1ccccc1C1C(C#N)=C2NC(=O)c3c(sc4c3CCCCC4)N2C2=C1C(=O)CC(C)(C)C2 (stereo unspecified)	nt	nt	i	nt	nt	i
CCCc1cc2c(n1CCc1ccc(Cl)cc1)C(C)C1CN(C(=O)c3ccccc3)C(C)(C(=O)OC)C21 (stereo unspecified)	nt	nt	nt	nt	nt	i
O=C(OC1CCOC1=O)C1CCN(S(=O)(=O)c2c(Cl)cccc2Cl)CC1 (stereo unspecified)	i	i	i	i	i	nt
C=CCNc1nc(Cl)nc(Nc2cc(Cl)ccc2OC)n1	21.2µM	?	i	?	?	i
COc1ccc(-n2nc(C(=O)N3CCN(c4cccc(C)c4)C(C)C3)c3c4ccccc4n(C)c3c2=O)cc1 (stereo unspecified)	nt	?	i	i	i	i
CN(c1ccc(C(=O)NCCSCc2ccc(Cl)cc2)cc1)S(=O)(=O)c1ccccc1	i	16µM	i	i	16µM	i
COc1ccc(C)cc1NC(=O)CSc1nnc(COc2ccccc2)n1Cc1ccco1	i	21µM	i	i	16µM	i
CCCCOCCCNC(=O)C[C@@H]1C[C@@]2(C(=O)OCC)CCCC=C2N(Cc2ccco2)C1=O	i	?	nt	nt	i	nt
O=C1CCCc2c1ccc1ccccc21	i	i	nt	i	i	nt
Cc1c(CCC(=O)NC2CC2)c(=O)oc2cc(O)ccc12	i	i	?	i	i	nt
COc1cc(-c2nnc(-c3cc(OC)c(OC)c(OC)c3)o2)cc(OC)c1OC	i	2.06µM	i	i	1.84µM	i
CCOc1ccc(CNC(=O)CCc2cn(Cc3ccccc3)c3ccccc23)cc1	i	?	i	i	i	i
COc1cc([N+](=O)[O-])ccc1NC(=S)NNC(=O)CCC(=O)Nc1ccccc1Cl	i	i	i	i	i	i
O=C(O)c1cc([N+](=O)[O-])cc2ccccc12	18.9µM	i	nt	i	i	nt
